Active and inactive are the calls of the source. Rule for the calls: active = hit-call score of the fitted dose curve at least 0.9, where 1 is the maximum; inactive = score below 0.9.

Read-out in assay [1]: Human Leukocyte Antigen - DR isotype (HLADR), HLA-DRA (gene 3122)
The assay is described as follows: BSK_BE3C_HLADR: BioMAP Diversity Plus: BE3C Assay for Human Leukocyte Antigen - DR isotype (HLADR) Biomarker Activity (AID 2283032). The settings on record: primary human bronchial epithelial cells; actives raise or lower the signal. An outline of the steps: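 ELISA read-out of HLA-DR on human lung bronchial epithelial primary cells, measured 24 h post-dosing. Both increases and decreases were scored relative to DMSO vehicle.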

Read-out in assay [2]: Vascular cell adhesion molecule 1 (VCAM1), VCAM1 (gene 7412)
In words: BSK_4H_VCAM1: BioMAP Diversity Plus: 4H Assay for Vascular cell adhesion molecule 1 (VCAM1) Biomarker Activity (AID 2283033).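 For outcome: cell-surface VCAM-1 protein measured by ELISA.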 Conditions: primary human endothelial cells (HUVEC); actives raise or lower the signal. An outline of the steps:
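ELISA read-out of VCAM-1 on human umbilical vein endothelium 24 hours after chemical dosing; gain or loss of signal was fitted relative to DMSO, with sulforhodamine B staining of parallel cultures flagging overt cytotoxicity.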

Read-out in assay [3]: Interferon-gamma inducible Protein 10 (IP10), CXCL10 (gene 3627)
In words: BSK_BE3C_IP10: BioMAP Diversity Plus: BE3C Assay for Interferon-gamma inducible Protein 10 (IP10) Biomarker Activity (AID 2283034). The settings on record: primary human bronchial epithelial cells; actives raise or lower the signal. An outline of the steps: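 Chemical is dosed onto human lung bronchial epithelial primary cells, cultures are incubated 24 h, and IP-10 is then quantified by ELISA. Gain or loss of signal is fitted in both directions relative to DMSO.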

Read-out in assay [4]: Monokine induced gamma interferon (MIG), CXCL9 (gene 4283)
The assay is described as follows: BSK_BE3C_MIG: BioMAP Diversity Plus: BE3C Assay for Monokine induced gamma interferon (MIG) Biomarker Activity (AID 2283035). Conditions: primary human bronchial epithelial cells; actives raise or lower the signal. An outline of the steps: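 Primary human bronchial epithelial cells treated for 24 h; MIG levels measured by ELISA, fitted bidirectionally versus DMSO. Parallel SRB total-protein staining assessed cytotoxicity.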

Read-out in assay [5]: Transforming growth factor beta 1 (TGFb1), TGFB1 (gene 7040)
The assay is described as follows: BSK_BE3C_TGFb1: BioMAP Diversity Plus: BE3C Assay for Transforming growth factor beta 1 (TGFb1) Biomarker Activity (AID 2283036;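 for outcome: TGF-b1 protein level measured by ELISA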). The settings on record: primary human bronchial epithelial cells; actives raise or lower the signal. An outline of the steps: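 Primary human lung bronchial epithelial cells; compound exposure 24 h; TGF-b1 by ELISA; bidirectional fit, DMSO baseline. Parallel SRB total-protein staining for cytotoxicity.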

Read-out in assay [6]: Plasminogen activator inhibitor-1 (PAI1), SERPINE1 (gene 5054)
In words: BSK_BE3C_PAI1: BioMAP Diversity Plus: BE3C Assay for Plasminogen activator inhibitor-1 (PAI1) Biomarker Activity (AID 2283037). The settings on record: primary human bronchial epithelial cells; actives raise or lower the signal. An outline of the steps: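 Primary human lung bronchial epithelial cells; chemical dosing; 24 h; PAI-1 measured by ELISA; bidirectional fit referenced to DMSO as negative control.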

Read-out in assay [7]: urokinase plasminogen activator (uPA), PLAU (gene 5328)
In words: BSK_BE3C_uPA: BioMAP Diversity Plus: BE3C Assay for urokinase plasminogen activator (uPA) Biomarker Activity (AID 2283038).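 For outcome: uPA protein level quantified by ELISA in cell cultures; uPA read one day after compound addition.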 The settings on record: primary human bronchial epithelial cells; actives raise or lower the signal. An outline of the steps: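 ELISA for uPA on human primary bronchial epithelial cultures 24 h post-treatment, gain or loss against DMSO. Parallel SRB staining (0.1% after 10% TCA fixation, 560 nm) assessed overt cytotoxicity.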

Read-out in assay [8]: Urokinase-type plasminogen activator receptor (uPAR), PLAUR (gene 5329)
The assay is described as follows: BSK_BE3C_uPAR: BioMAP Diversity Plus: BE3C Assay for Urokinase-type plasminogen activator receptor (uPAR) Biomarker Activity (AID 2283039).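 For outcome: cells exposed to compound for one day before measurement.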 The settings on record: primary human bronchial epithelial cells; actives raise or lower the signal. An outline of the steps: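 Human bronchial epithelial primary cells; chemical exposure 24 h; uPAR by ELISA; bidirectional fit vs DMSO control.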

Read-out in assay [9]: Interleukin-6 (IL6), IL6 (gene 3569)
In words: BSK_CASM3C_IL6: BioMAP Diversity Plus: CASM3C Assay for Interleukin-6 (IL6) Biomarker Activity for (AID 2283040). The settings on record: primary human coronary artery smooth muscle cells; actives raise or lower the signal.

Read-out in assay [10]: Tissue plasminogen activator (tPA), PLAT (gene 5327)
The assay is described as follows: BSK_BE3C_tPA: BioMAP Diversity Plus: BE3C Assay for Tissue plasminogen activator (tPA) Biomarker Activity (AID 2283041).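 Note: tPA level quantified by ELISA one day after compound addition.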 The settings on record: primary human bronchial epithelial cells; actives raise or lower the signal. An outline of the steps:
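Primary human lung bronchial epithelial cultures receive test chemical; after 24 h, tPA is quantified by ELISA, and gain or loss of signal is fitted bidirectionally relative to DMSO baseline.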

Read-out in assay [11]: Interleukin-8 (IL8), CXCL8 (gene 3576)
In words: BSK_CASM3C_IL8: BioMAP Diversity Plus: CASM3C Assay for Interleukin-8 (IL8) Biomarker Activity (AID 2283042).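 Note: IL-8 protein level quantified by ELISA.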 The settings on record: primary human coronary artery smooth muscle cells; actives raise or lower the signal.

Read-out in assay [12]: Human Leukocyte Antigen - DR isotype (HLADR), HLA-DRA (gene 3122)
The assay is described as follows: BSK_CASM3C_HLADR: BioMAP Diversity Plus: CASM3C Assay for Human Leukocyte Antigen - DR isotype (HLADR) Biomarker Activity (AID 2283043).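 Note: cell-surface HLA-DR protein level quantified by ELISA.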 The settings on record: primary human coronary artery smooth muscle cells; actives raise or lower the signal.

Read-out in assay [13]: Macrophage colony-stimulating factor (MCSF), CSF1 (gene 1435)
In words: BSK_CASM3C_MCSF: BioMAP Diversity Plus: CASM3C Assay for Macrophage colony-stimulating factor (MCSF) Biomarker Activity (AID 2283044).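 Note: M-CSF protein amount quantified by ELISA after 24 h exposure.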 Conditions: primary human coronary artery smooth muscle cells; actives raise or lower the signal.

Read-out in assay [14]: Low-density lipoprotein receptor (LDLR), LDLR (gene 3949)
The assay is described as follows: BSK_CASM3C_LDLR: BioMAP Diversity Plus: CASM3C Assay for Low-density lipoprotein receptor (LDLR) Biomarker Activity (AID 2283045).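 Note: LDLR protein level on the cell surface quantified by ELISA.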 The settings on record: primary human coronary artery smooth muscle cells; actives raise or lower the signal.

Read-out in assay [15]: Monocyte Chemoattractant Protein-1 (MCP1), CCL2 (gene 6347)
In words: BSK_CASM3C_MCP1: BioMAP Diversity Plus: CASM3C Assay for Monocyte Chemoattractant Protein-1 (MCP1) Biomarker Activity (AID 2283046).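 Note: MCP-1 level quantified by ELISA 24 h after dosing.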 Conditions: primary human coronary artery smooth muscle cells; actives raise or lower the signal.

Assay [16] can be described thus: BSK_CASM3C_Proliferation: Cell Proliferation Assessment in the BioMAP Diversity Plus: CASM3C Assay (AID 2283047).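 Note: sulforhodamine B total protein stain as relative cell number at 560 nm; sub-confluent cells exposed 48 h before staining; fitted both ways against DMSO so gain or loss of cell number.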 Conditions: primary human coronary artery smooth muscle cells.
Read-out in assay [17]: Monokine induced gamma interferon (MIG), CXCL9 (gene 4283)
The assay is described as follows: BSK_CASM3C_MIG: BioMAP Diversity Plus: CASM3C Assay for Monokine induced gamma interferon (MIG) Biomarker Activity (AID 2283048). Conditions: primary human coronary artery smooth muscle cells; actives raise or lower the signal.

Read-out in assay [18]: serum amyloid A (SAA), SAA1 (gene 6288)
The assay is described as follows: BSK_CASM3C_SAA: BioMAP Diversity Plus: CASM3C Assay for serum amyloid A (SAA) Biomarker Activity (AID 2283049).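 Note: SAA protein level quantified by ELISA.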 Conditions: primary human coronary artery smooth muscle cells; actives raise or lower the signal.

The nature of assay [19]: BSK_CASM3C_SRB: Viability Assessment in the BioMAP Diversity Plus: CASM3C Assay (AID 2283050).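 Note: total protein by SRB staining as cytotoxicity measure in parallel cultures.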 Conditions: primary human coronary artery smooth muscle cells.
Read-out in assay [20]: Thrombomodulin, THBD (gene 7056)
The assay is described as follows: BSK_CASM3C_Thrombomodulin: BioMAP Diversity Plus: CASM3C Assay for Thrombomodulin Biomarker Activity (AID 2283051).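 Note: thrombomodulin protein level measured by ELISA 24 h after dosing.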 Conditions: primary human coronary artery smooth muscle cells; actives raise or lower the signal.

For the compound `O=C(Nc1ccccc1)Nc1cnns1`, the result in assay [1], in assay [2], in [3], in assay [4], in assay [5] and in [6] was inactive. Moreover, the outcome in assay [7], in assay [8], in assay [9], in assay [10], in assay [11] and in assay [12] was inactive. Moreover, the result in assay [13], in assay [14], in [15], in [16], in assay [17] and in assay [18] was inactive. Further, the result in assay [19] and in [20] was inactive.
Take `O=C(O)COc1ccc(Cl)cc1Cl`: the result in [1], in [2], in assay [3], in [4], in [5] and in [6] was inactive. The outcome in [7], in [9], in assay [10], in [11], in assay [12] and in assay [13] was inactive. In addition, the outcome in assay [14], in assay [15], in [16], in [17], in assay [18] and in [19] was inactive. Besides, the result in assay [20] was inactive. Moreover, the AC50 in [8] is 0.152 µM (active).
Regarding `CCC(C)Nc1c([N+](=O)[O-])cc(C(C)(C)C)cc1[N+](=O)[O-]` (centres undefined), the result in assay [1], in [3], in assay [4], in [5], in [6] and in assay [7] was inactive. Besides, the outcome in [8], in assay [9], in assay [10], in [11], in assay [12] and in assay [13] was inactive. Moreover, the outcome in assay [14], in assay [15], in assay [16], in assay [17], in assay [18] and in assay [19] was inactive. In [20], the result was inactive. The AC50 in [2] is 15.8 µM (active).
Turning to `Clc1ccccc1-c1nnc(-c2ccccc2Cl)nn1`, the result in [1], in assay [2], in [3], in [4], in assay [6] and in [7] was inactive. The result in assay [8], in [9], in [10], in assay [11], in assay [12] and in [13] was inactive. Besides, the result in assay [14], in assay [15], in assay [17], in assay [18], in assay [19] and in [20] was inactive. For the same compound, the AC50 in assay [5] was 32.5 µM (active).
With `CNC(=O)Oc1ccccc1OC(C)C`, the outcome in assay [1], in assay [2], in assay [3], in assay [4], in assay [5] and in assay [6] was inactive. Besides, the result in assay [7], in assay [8], in assay [9], in assay [10], in [11] and in [12] was inactive. The outcome in [13], in [14], in assay [15], in assay [16], in assay [17] and in [18] was inactive. Further, the result in assay [19] and in [20] was inactive.
With `CCCN(CCOc1c(Cl)cc(Cl)cc1Cl)C(=O)n1ccnc1`, the AC50 in assay [1] is 29.3 µM (active); in [3] it was 29.9 µM (active); in assay [6], 30.9 µM (active); in assay [7], 32 µM (active); in assay [16] it was 26.8 µM (active); in assay [20] it was 3.97 µM (active). For the same compound, the outcome in assay [2], in [4], in assay [5], in assay [8], in assay [9] and in [10] was inactive. For the same compound, the result in assay [11], in assay [12], in assay [13], in assay [14], in assay [15] and in assay [17] was inactive. Also, the outcome in assay [18] and in [19] was inactive.
As to `CNC(=O)Oc1cccc(N=CN(C)C)c1`, in [1], the AC50 is 26.6 µM (active). The outcome in assay [2], in [3], in assay [4], in [5], in assay [6] and in assay [7] was inactive. Moreover, the result in assay [8], in [9], in [10], in [11], in [12] and in assay [13] was inactive. In addition, the result in [14], in [15], in assay [16], in assay [17], in [18] and in assay [19] was inactive. For the same compound, the outcome in assay [20] was inactive.

Source of the values: PubChem BioAssay (EPA / NIEHS).
